Measurements as given in PubChem BioAssay (NCI).
This is part of a sample that, as a whole, favours compounds with a hit. Of some 83,000 tested, about 20% had one in any assay.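 Negative percent growth values reflect cell death: -40 means 40% of the cells present at the start died, and -100 means all died.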 A number with no mark means an inactive call. Activity calls are given as the source filed them. How the source made its calls: active means growth percent below 10; inactive means the rest.

tested on: SNB-19 CNS; test: NCI-60 one-dose screen, 48 h (100 = growth as untreated, 0 = no growth, -100 = all killed); settings: 10 µM unless noted

Which growth does the source give for `CSc1nc(Nc2ccc(S(=O)(=O)Nc3ccon3)cc2)c(C#N)c(-c2ccc(Cl)cc2)n1` here?
Its growth is 101%.

For `COP(=O)(OC)C(c1ccc(O)cc1)(c1ccc(O)cc1)c1ccc(O)cc1`, which growth is on record?
Its growth is 106%.

Which growth does the source give for `C=C1CCC2C(C)(COC(=O)CC)C(OC(=O)CC)CCC2(C)C1C/C=C1/C(=O)OCC1OC(=O)CC` (configuration not stated) here?
The growth was 62%.

Which growth does the source give for `Cc1cnc2nc(-c3ccc(N(C)C)cc3)cn2c1` here?
The growth was 107%.

With `Cc1ccc2nc3c(n2c1)C(=O)C(=O)c1ccccc1-3` as the compound, how does the growth read?
The growth was -77.7% (active).

Which growth does the source give for `CC(C)=CCCC(C)c1ccc(C)c2c1OCN(CC1CCNCC1)C2` (configuration not stated) here?
The growth was 78.2%.

Which growth does the source give for `CCOc1cc(/C=C/C(=O)C(C(=O)/C=C/c2ccc(OC(=O)CNc3nc4ccccc4[nH]3)c(OCC)c2)C(=O)CNc2nc3ccccc3[nH]2)ccc1OC(=O)CNc1nc2ccccc2[nH]1` here?
Its growth is 25.1%.

For `COc1ccc(C(=O)/C=C/c2cccc(Nc3ccnc4cc(Cl)ccc34)c2)cc1`, which growth is on record?
The growth was 51.3%.

tested on: U251 CNS; test: as above; settings: 10 µM unless noted

`COc1cc(C2CC(C3C(=O)N(C)C(=O)N(C)C3=O)=NN2C=O)cc(OC)c1OC` (configuration not stated) was tested. Which growth did it give?
The growth was 96.3%.

For `C=C1CCC2C3(C)COC(c4ccccc4)OC3CCC2(C)C1C/C=C1/C(=O)OCC1OC(C)=O` (configuration not stated), which growth is on record?
The growth was 71.2%.

For `Clc1ccc(C2=NN(c3ccc(Cl)cc3)C(c3cccc(Nc4ccnc5cc(Cl)ccc45)c3)C2)cc1` (configuration not stated), which growth is on record?
Its growth is 76.8%.

How did the growth turn out when `CC(=O)N1N=C(c2ccc(Nc3nc(NCCO)nc(NCCO)n3)cc2)CC1c1ccc(Cl)cc1` (configuration not stated) was run?
The growth was 94.3%.

For `O=C(c1ccccc1)c1ccc(Oc2ccc([N+](=O)[O-])cc2[N+](=O)[O-])cc1`, which growth is on record?
Its growth is 35%.

`O=C(C(=O)N1CCOCC1)c1cn(CCCn2cc(C(=O)C(=O)N3CCOCC3)c3ccccc32)c2ccccc12` was tested. Which growth did it give?
Its growth is 102%.

How did the growth turn out when `CC(C)CC1NC(=O)C(CCCN)NC(=O)C(C(C)C)NC(=O)C2CCCN2C(=O)C(Cc2ccccc2)NC(=O)C(CC(C)C)NC(=O)C(CCCN)NC(=O)C(C(C)C)NC(=O)C2CCCN2C(=O)C(Cc2ccccc2)NC1=O` (configuration not stated) was run?
The growth was -94.4% (active).

With `Cc1csc(C#Cc2cncc(O)c2)n1` as the compound, how does the growth read?
The growth was 107%.

How did the growth turn out when `COc1cc(/C=C/C(=O)C(C(=O)/C=C/c2ccc(OC(=O)CCNC34CC5CC(CC(C5)C3)C4)c(OC)c2)C(=O)CCNC23CC4CC(CC(C4)C2)C3)ccc1OC(=O)CCNC12CC3CC(CC(C3)C1)C2` (configuration not stated) was run?
Its growth is 7.57% (active).

`C/C=C(/C(=C/C)c1ccc(O)cc1)c1ccc(O)cc1` was tested. Which growth did it give?
Its growth is 32.8%.

Which growth does the source give for `COc1cc(/C=C/C(=O)CC(=O)/C=C/c2ccc(OC(=O)CCNC34CC5CC(CC(C5)C3)C4)c(OC)c2)ccc1OC(=O)CCNC12CC3CC(CC(C3)C1)C2` here?
Its growth is 22.2%.

`Oc1c(Cl)cc(Cl)c(Cl)c1Cc1c(O)c(Cl)cc(Cl)c1Cl` was tested. Which growth did it give?
Its growth is 15%.

Which growth does the source give for `COc1cc(C2CC(c3ccc(C)cc3)=NN2C=O)ccc1OCCN(C)C` (configuration not stated) here?
The growth was 92.2%.

How did the growth turn out when `NS(=O)(=O)c1cc(C2(O)NC(=O)c3ccccc32)ccc1Cl` (configuration not stated) was run?
The growth was 103%.

Which growth does the source give for `CCn1cnc(C[C@H](NC(=O)[C@H](CCCCNC(=O)Nc2cc(C(F)(F)F)cc(C(F)(F)F)c2)NC(=O)Nc2cc(C(F)(F)F)cc(C(F)(F)F)c2)C(=O)OC)c1` here?
The growth was -100% [100 µM] (active).

Which growth does the source give for `CS(=O)(=O)N1CCN(Cc2cc3nc(-c4cccc5[nH]ncc45)nc(N4CCOCC4)c3s2)CC1` (tested in a mixture with another compound) here?
Its growth is 30.5%.

For `CN(C)c1ccc(-c2nc3ncc(Br)cc3o2)cc1`, which growth is on record?
The growth was 100%.

How did the growth turn out when `COc1ccc(-c2cc(-c3nnc(SCC(=O)Nc4ccc(C(C)=O)cc4)n3-c3ccccc3)c3ccccc3n2)cc1OC` was run?
The growth was 101%.

For `Nc1nc(NC2CC2)c2ncn(C3C=CC(CO)C3)c2n1` (configuration not stated), which growth is on record?
Its growth is 102%.

With `C[C@]12CCC(=O)C=C1CC[C@H]1[C@@H]3C[C@@H](O)[C@](O)(C(=O)CO)[C@@]3(C)C[C@H](O)[C@@]12F` as the compound, how does the growth read?
Its growth is 109%.

With `NS(=O)(=O)c1cc2c(cc1Cl)NC=NS2(=O)=O` as the compound, how does the growth read?
The growth was 99.7%.

How did the growth turn out when `COc1cnc2c(c1)C(=O)c1c-2n(CCCn2ccnc2)c(=O)c2cc(F)ccc12` was run?
The growth was -27.1% (active).

With `NC(=O)c1cc(Br)cc(Br)c1NS(=O)(=O)c1ccccc1` as the compound, how does the growth read?
The growth was 108%.

`CN(C)c1ccc(-n2nc3ccccc3n2)cc1` was tested. Which growth did it give?
The growth was 95.5%.
